Source: PubChem BioAssay (EPA / NIEHS)
The source made the active and inactive calls. The calls were made as follows: active = hit-call score of the fitted dose curve at least 0.9, where 1 is the maximum; inactive = score below 0.9.

Read-out: adenosine kinase (ADK) gene, ADK (gene 132)
Experiment: LTEA_HepaRG_ADK: Life Technologies and Expression Analysis (LTEA) Assay for adenosine kinase (ADK) gene using HepaRG (AID 2283471)
Settings: mRNA level, 48 h; actives raise or lower the signal
Summary of the method: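 Following 48 h exposure of HepaRG cells in 0.5% DMSO (top concentration 100 uM, duplicate wells), ADK mRNA induction or suppression was measured by qRT-PCR, normalised to ACTB/GAPDH/POLR2A, and fitted bidirectionally relative to vehicle.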

outcome, inactive:
CCOCCO
O=C(NS(=O)(=O)/C=C/c1ccccc1)c1ccc(F)cc1Cl
CCCCCCCCCCCCCCCO
CCOC(=O)COc1ccc2c(c1)CC(NCC(O)c1cccc(Cl)c1)CC2 (configuration not stated)
CCCCCCCCO
CC(C)c1cccc(C(C)C)c1N1C(=O)c2ccc(O)cc2C1=O
CNCc1ccc(NC(=O)c2c[nH]c3c2C(=O)CCC3)cc1
CN(C)c1ccc(N=NS(=O)(=O)O)cc1
O=C(O)CCN(C1(C(=O)NO)CCCC1)S(=O)(=O)c1ccc(Oc2ccc(F)cc2)cc1

Read-out: Alpha-fetoprotein (AFP) gene, AFP (gene 174)
Experiment: LTEA_HepaRG_AFP: Life Technologies and Expression Analysis (LTEA) Assay for Alpha-fetoprotein (AFP) gene using HepaRG (AID 2283472);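 as to AC50: AFP transcript by TaqMan qRT-PCR normalized to ACTB GAPDH and POLR2A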
Settings: mRNA level, 48 h; actives raise or lower the signal
Summary of the method: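 AFP transcript measured by TaqMan qRT-PCR with three housekeeping genes for normalization, after 48 h chemical treatment of HepaRG cells (top 100 uM, half-log steps, 0.5% DMSO). Gain or loss fitted against vehicle.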

outcome, inactive:
CC1(C)C(=O)N(Br)C(=O)N1Br
CC(=O)OCCC(C)C
CC(=O)c1ccc2c(c1)[C@H](NC(=O)c1ccc(F)cc1)[C@@H](O)C(C)(C)O2
C1=CCCC=CCCC=CCC1
Cn1c(=O)c2c(ncn2C)n(C)c1=O
O=C1OC(=O)C2C3C=CC(C3)C12 (configuration not stated)
CC(C)=CCCC(C)CCO (configuration not stated)
Cn1c(=O)cc(Oc2ccc(F)cc2F)c2cnc(NCC(C)(C)O)nc21
CC(C)CC(C)(O)C#CC(C)(O)CC(C)C (configuration not stated)
Clc1nc(Cl)c(Cl)c(Cl)c1Cl
COC(=O)c1c(Cl)c(Cl)c(C(=O)OC)c(Cl)c1Cl
CCC(C)(C)C(=O)O[C@H]1C[C@@H](C)C=C2C=C[C@H](C)[C@H](CC[C@@H]3C[C@@H](O)CC(=O)O3)[C@H]21
CCCC(=O)OCC
CC(C)CCCCCCOC(=O)c1ccc(C(=O)OCCCCCCC(C)C)c(C(=O)OCCCCCCC(C)C)c1
C[C@](N)(Cc1ccc(O)c(O)c1)C(=O)O
COc1ccc(-n2nc(C(F)F)cc2-c2ccc(S(C)=O)cc2)cc1 (configuration not stated)
CCOCCO
CCCCCCCCCCCCCCCO
CCOC(=O)COc1ccc2c(c1)CC(NCC(O)c1cccc(Cl)c1)CC2 (configuration not stated)
CCCCCCCCO
CNCc1ccc(NC(=O)c2c[nH]c3c2C(=O)CCC3)cc1
CN(C)c1ccc(N=NS(=O)(=O)O)cc1
O=C(O)CCN(C1(C(=O)NO)CCCC1)S(=O)(=O)c1ccc(Oc2ccc(F)cc2)cc1

AC50, active:
O=C(CCCCCCCCc1cccnc1)N1CCC(C=C(c2ccccc2)c2ccccc2)CC1 24.3 µM
Cn1cnc([N+](=O)[O-])c1Sc1ncnc2nc[nH]c12 5.38 µM
O=c1[nH]c2ccc(S(=O)CCN3CCC(Cc4ccc(F)cc4)CC3)cc2o1 (configuration not stated) 61.1 µM
CCn1nc(Cc2ccccc2)cc1C1CCN(C[C@H]2C[C@H](N(C)[C@@H](C(=O)O)C(C)C)C[C@@H]2c2cccc(F)c2)CC1 50 µM
O=C(NS(=O)(=O)/C=C/c1ccccc1)c1ccc(F)cc1Cl 18.9 µM
CC(C)c1cccc(C(C)C)c1N1C(=O)c2ccc(O)cc2C1=O 79.9 µM

Read-out: BCL2L11 (gene 10018)
Experiment: LTEA_HepaRG_BCL2L11: Life Technologies and Expression Analysis (LTEA) Assay for Bcl-2 (BCL2L11) gene using HepaRG (AID 2283473)
Settings: mRNA level, 48 h; actives raise or lower the signal
Summary of the method: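 HepaRG, 48 h exposure, 8-pt half-log series from 100 uM in 0.5% DMSO, duplicates; qRT-PCR (Fluidigm TaqMan) for BCL2L11, housekeeping-normalized; bidirectional curve fit relative to DMSO baseline.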

outcome, inactive:
CC(=O)c1ccc2c(c1)[C@H](NC(=O)c1ccc(F)cc1)[C@@H](O)C(C)(C)O2
C1=CCCC=CCCC=CCC1
CC(C)=CCCC(C)CCO (configuration not stated)
CC(C)CC(C)(O)C#CC(C)(O)CC(C)C (configuration not stated)
Clc1nc(Cl)c(Cl)c(Cl)c1Cl
COC(=O)c1c(Cl)c(Cl)c(C(=O)OC)c(Cl)c1Cl
CCn1nc(Cc2ccccc2)cc1C1CCN(C[C@H]2C[C@H](N(C)[C@@H](C(=O)O)C(C)C)C[C@@H]2c2cccc(F)c2)CC1
CCC(C)(C)C(=O)O[C@H]1C[C@@H](C)C=C2C=C[C@H](C)[C@H](CC[C@@H]3C[C@@H](O)CC(=O)O3)[C@H]21
CCCC(=O)OCC
CC(C)CCCCCCOC(=O)c1ccc(C(=O)OCCCCCCC(C)C)c(C(=O)OCCCCCCC(C)C)c1
COc1ccc(-n2nc(C(F)F)cc2-c2ccc(S(C)=O)cc2)cc1 (configuration not stated)
O=C(NS(=O)(=O)/C=C/c1ccccc1)c1ccc(F)cc1Cl
CCOC(=O)COc1ccc2c(c1)CC(NCC(O)c1cccc(Cl)c1)CC2 (configuration not stated)
CNCc1ccc(NC(=O)c2c[nH]c3c2C(=O)CCC3)cc1
CN(C)c1ccc(N=NS(=O)(=O)O)cc1
O=C(O)CCN(C1(C(=O)NO)CCCC1)S(=O)(=O)c1ccc(Oc2ccc(F)cc2)cc1

Read-out: Apolipoprotein A-V (APOA5) gene, APOA5 (gene 116519)
Experiment: LTEA_HepaRG_APOA5: Life Technologies and Expression Analysis (LTEA) Assay for Apolipoprotein A-V (APOA5) gene using HepaRG (AID 2283474)
Settings: mRNA level, 48 h; actives raise or lower the signal
Summary of the method: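 HepaRG, 48 h chemical exposure in serum-free induction medium, 8-pt half-log series (top 100 uM), 0.5% DMSO vehicle, duplicates. Readout: APOA5 mRNA by qRT-PCR, housekeeping-normalized; bidirectional fit vs DMSO baseline.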

outcome, inactive:
CC1(C)C(=O)N(Br)C(=O)N1Br
CC(=O)OCCC(C)C
CC(=O)c1ccc2c(c1)[C@H](NC(=O)c1ccc(F)cc1)[C@@H](O)C(C)(C)O2
C1=CCCC=CCCC=CCC1
Cn1c(=O)c2c(ncn2C)n(C)c1=O
O=C1OC(=O)C2C3C=CC(C3)C12 (configuration not stated)
CC(C)=CCCC(C)CCO (configuration not stated)
Cn1c(=O)cc(Oc2ccc(F)cc2F)c2cnc(NCC(C)(C)O)nc21
CC(C)CC(C)(O)C#CC(C)(O)CC(C)C (configuration not stated)
Clc1nc(Cl)c(Cl)c(Cl)c1Cl
COC(=O)c1c(Cl)c(Cl)c(C(=O)OC)c(Cl)c1Cl
CCn1nc(Cc2ccccc2)cc1C1CCN(C[C@H]2C[C@H](N(C)[C@@H](C(=O)O)C(C)C)C[C@@H]2c2cccc(F)c2)CC1
CCC(C)(C)C(=O)O[C@H]1C[C@@H](C)C=C2C=C[C@H](C)[C@H](CC[C@@H]3C[C@@H](O)CC(=O)O3)[C@H]21
CCCC(=O)OCC
CC(C)CCCCCCOC(=O)c1ccc(C(=O)OCCCCCCC(C)C)c(C(=O)OCCCCCCC(C)C)c1
C[C@](N)(Cc1ccc(O)c(O)c1)C(=O)O
COc1ccc(-n2nc(C(F)F)cc2-c2ccc(S(C)=O)cc2)cc1 (configuration not stated)
CCOCCO
O=C(NS(=O)(=O)/C=C/c1ccccc1)c1ccc(F)cc1Cl
CCCCCCCCCCCCCCCO
CCOC(=O)COc1ccc2c(c1)CC(NCC(O)c1cccc(Cl)c1)CC2 (configuration not stated)
CCCCCCCCO
CC(C)c1cccc(C(C)C)c1N1C(=O)c2ccc(O)cc2C1=O
CNCc1ccc(NC(=O)c2c[nH]c3c2C(=O)CCC3)cc1
O=C(O)CCN(C1(C(=O)NO)CCCC1)S(=O)(=O)c1ccc(Oc2ccc(F)cc2)cc1

AC50, active:
O=C(CCCCCCCCc1cccnc1)N1CCC(C=C(c2ccccc2)c2ccccc2)CC1 29.6 µM
Cn1cnc([N+](=O)[O-])c1Sc1ncnc2nc[nH]c12 15.8 µM
CN(C)c1ccc(N=NS(=O)(=O)O)cc1 12.8 µM
